TIM10 inh: TIM10 yeast growth inhibition | inhibition, % at 10 µM | S. cerevisiae TIM10 strain growth, BacTiter-Glo luminescence, 24 h | hit rate 1.4% among 330,000 | AID 463195;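 active = inhibition of 40% or more at the single tested concentration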;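 also: wild-type TIM10 isogenic control strain grown at permissive 25 °C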
tim23-1 inh: growth inhibitors of tim23-1 mutant yeast; S. cerevisiae tim23-1 growth, BacTiter-Glo luminescence, 24 h; inhibition, % at 20 µM; hit rate 1.3% among 330,000; AID 463212;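 active = growth inhibition of the mutant yeast at or above 50%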;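 also: temperature-sensitive mutant grown at 25 °C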
PfHsp90 yeast 2: inhibits growth of yeast expressing Plasmodium falciparum Hsp90; S. cerevisiae expressing PfHsp90, BacTiter-Glo ATP, 48 h; yeast lacking PDR1 and PDR3 efflux regulators; inhibition, % at 9.4 µM; hit rate 0.32% among 310,000;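 active = every replicate shows inhibition above about 80%, whatever the replicate mean, limit read from the data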
NLRP3 yeast inh: blocks the NALP3 inflammasome reconstituted in yeast. Yeast reconstituted NLRP3/ASC/caspase-1, beta-gal luminescence, 24 h. inhibition, % at 10 µM. hit rate 0.39% among 330,000;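 active = inhibition of 50% or more; inactive = inhibition below 50%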
tim10-1 inh: inhibits growth of tim10-1 mutant yeast | S. cerevisiae tim10-1 ts strain growth, BacTiter-Glo, 24 h | inhibition, % at 20 µM | hit rate 2.2% among 330,000 | AID 463190;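 active = inhibition of at least 40%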;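 also: mutant grown at 25 °C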
NALP1 yeast inh: NALP1 inhibition; AID 2071; hit rate 0.61% among 280,000; S. cerevisiae NALP1/ASC/caspase-1 growth, X-gal OD620, 72 h; inhibition, % at 10 µM; in the data active = inhibition mostly above about 24%, no sharp cut-off; inactive = mostly below about 32%
NALP3 confirm: confirmation of NALP3 inhibitors in yeast. yeast expressing human NALP3, luminescence. inhibition, % at 10 µM. hit rate 81% among 1,300. shares compounds with NLRP3 yeast inh; in the data active = inhibition above about 48%
Casp1-ASC yeast: counter-screen for NALP3 inhibitors: yeast caspase-1-ASC. shares compounds with NLRP3 yeast inh. yeast expressing Caspase-1-ASC, luminescence counter screen. inhibition, % at 10 µM. hit rate 66% among 1,000. AID 488784
NALP3 yeast rt: yeast NALP3 inhibition, confirmed on retest. inhibition, % at 10 µM. AID 488794. yeast expressing human NALP3, luminescence read-out. shares compounds with NLRP3 yeast inh. hit rate 53% among 1,000
tim10-1 confirm: confirmation of tim10-1 mutant yeast growth inhibitors. shares compounds with tim10-1 inh. S. cerevisiae tim10-1 ts strain growth, BacTiter-Glo, 24 h. inhibition, % at 20 µM. hit rate 56% among 7,400. AID 463213;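 active = inhibition of yeast growth at or above a set limit in either of two repeat tests at 20 µM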;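 also: tim10-1 mutant grown at permissive 25 °C to find synthetic lethal compounds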
tim10 confirm: confirmation of TIM10 yeast growth inhibitors. S. cerevisiae tim10 strain growth, BacTiter-Glo luminescence, 24 h. inhibition, % at 10 µM. shares compounds with TIM10 inh. hit rate 63% among 4,600;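 active = inhibition of yeast growth at or above a set limit in either of two replicates at 10 µM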; also: this counterscreen used the strain with wild-type TIM10
tim23-1 conf: tim23-1 yeast growth inhibition, confirmed; shares compounds with tim23-1 inh; S. cerevisiae tim23-1 growth, BacTiter-Glo luminescence, 24 h; inhibition, % at 20 µM; hit rate 83% among 4,400; AID 463218;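 active = inhibition above about 39% in either of two replicate wells at 20 µM, limit read from the data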;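 also: temperature-sensitive tim23-1 mutant grown at 25 °C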
Large screens that a line does not name were inactive (follow-up assays come after a bar, where shown). An excerpt weighted towards active compounds, which were near 4.2% of everything screened. Rule as the data show it, unless noted: active = inhibition above about 50%; inactive = the rest.

O=c1oc2ccccc2c(O)c1[C@H]1c2ccc(O)cc2Oc2c1c(=O)oc1ccccc21	TIM10 inh 69, tim23-1 inh 57, NLRP3 yeast inh 79, tim10-1 inh 53 (no result: NALP1 yeast inh) | NALP3 confirm 85 | Casp1-ASC yeast 87 | NALP3 yeast rt 78 | tim10-1 confirm 58 | tim10 confirm 59 | tim23-1 conf 48
CC1CCN(c2cc(Br)c([N+](=O)[O-])cc2F)CC1	NLRP3 yeast inh 68 (no result: NALP1 yeast inh) | NALP3 confirm 73 | Casp1-ASC yeast 77 | NALP3 yeast rt 58
O=[N+]([O-])c1cc(F)c(N2CCCC2)cc1Br	NLRP3 yeast inh 67 | NALP3 confirm 82 | Casp1-ASC yeast 80 | NALP3 yeast rt 64
Cc1cc(NCCN)nc2ccccc12	none
Cn1cc(C(=O)N2CCCCC2)c2ccccc21	none
C[C@]12CC[C@H](O)CC1=CC[C@@H]1[C@@H]2CC[C@@]2(C)[C@H]1CC[C@]2(C)O	NLRP3 yeast inh 59 (no result: PfHsp90 yeast 2, NALP1 yeast inh) | NALP3 confirm 67 | Casp1-ASC yeast 59 | NALP3 yeast rt inactive
CCN(CC(=O)Nc1ccc(C#N)c(Cl)c1)CC(=O)NC1CCS(=O)(=O)C1 (stereo not drawn)	none (no result: PfHsp90 yeast 2, NALP1 yeast inh)
CCCOC(=O)C1C2CCC(O2)C1C(=O)O (stereo not drawn)	none (no result: TIM10 inh, tim23-1 inh, NLRP3 yeast inh, tim10-1 inh, NALP1 yeast inh)
CC(C)[C@H]1CC2C3CC=C4C[C@@H](O)CC[C@]4(C)C3CC[C@]2(C)[C@H]1O (stereo partly drawn)	NLRP3 yeast inh 53 (no result: PfHsp90 yeast 2, NALP1 yeast inh) | NALP3 confirm 56
C[C@]12CCC3C(CC[C@H]4C[C@@H](O)CC[C@]34C)C1C[C@H](Br)[C@@H]2O (stereo partly drawn)	NLRP3 yeast inh 62 (no result: PfHsp90 yeast 2, NALP1 yeast inh) | NALP3 confirm 70
C[C@]12CC[C@H](O)CC1=CCC1C2CC[C@@]2(C)C1CC[C@@H]2OCc1ccccc1 (stereo partly drawn)	none (no result: NALP1 yeast inh)
CC(=O)N1CC(=O)Nc2ccc(Cl)cc2C1c1ccc(F)cc1 (stereo not drawn)	none
COc1ccc(-n2c(O)c(C=NCCN3CCN(C(C)=O)CC3)c(=O)[nH]c2=S)cc1	NLRP3 yeast inh 53 | NALP3 confirm 67 | Casp1-ASC yeast inactive | NALP3 yeast rt inactive
C[C@]12CCC3C(CC[C@H]4C[C@H](O)CC[C@]34C)C1C[C@@H](CCCCl)[C@@H]2O (stereo partly drawn)	NLRP3 yeast inh 57 (no result: PfHsp90 yeast 2, NALP1 yeast inh) | NALP3 confirm 62
CC(=O)N1CCN(CCN=Cc2c(O)n(-c3ccc(C)cc3)c(=S)[nH]c2=O)CC1	none
COc1ccc(C[C@H]2NC[C@H](O)[C@H]2OC(C)=O)cc1	TIM10 inh 75, NLRP3 yeast inh 98, tim10-1 inh 73 (no result: NALP1 yeast inh) | NALP3 confirm 99 | tim10-1 confirm 69 | tim10 confirm 81
C[C@]12C[C@H](O)[C@@H](O)CC1=CCC1C2CC[C@@]2(C)C1CC[C@@H]2O (stereo partly drawn)	NLRP3 yeast inh 55 (no result: NALP1 yeast inh) | NALP3 confirm 66
C[C@]12CCC3C(CC[C@H]4C[C@H](O)CC[C@]34C)C1C[C@H](O)[C@@H]2O (stereo partly drawn)	NLRP3 yeast inh 51 (no result: NALP1 yeast inh) | NALP3 confirm 50
CCOC(=O)C(NC(C)=O)C(OC(C)=O)c1cccc(N(CCCl)CCCl)c1 (stereo not drawn)	none
CSc1cccc(NP2(=O)OCC(C)([N+](=O)[O-])CO2)c1 (stereo not drawn)	none (no result: TIM10 inh, tim23-1 inh, NLRP3 yeast inh, tim10-1 inh, NALP1 yeast inh)
